For part of these data: Entries with a potency or affinity are not part of this list. Calls of active or inactive are those of the source.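 How the source made its calls, unless noted: active means calcium signal cut by more than 3 SD below the full-agonist control yet still positive, in both repeats and the earlier primary screen; inactive means the rest.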
Experiments:
[1] = test system: TRPC4 beta (transient receptor potential cation channel C4), mouse; assay: TRPC4 cation channel opening, retest – cell-based, Fluo4 calcium, HEK293 TRPC4beta/mu-opioid, duplicates, 10 µM, confirmation (AID 2426;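 active means fluorescence ratio normalized to control raised more than 50% in primary screen plus both repeat runs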;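 on activation: percent rise of integrated ratio over buffer wells lacking compound which define 0%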); settings: Fluo4 calcium fluorescence, at 10 µM; hits give high values
[2] = test system: transient receptor potential cation channel C4 beta (TRPC4), mouse; assay: TRPC4 cation channel opening, second retest – cell-based, second round, Fluo4, HEK293 TRPC4beta/mu-opioid, 1 µM, confirmation (AID 2461;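 active means primary screen active and over 50% activation in each of two duplicate runs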); settings: Fluo4 calcium fluorescence, at 1 µM; hits give high values
[3] = test system: TRPC4 (transient receptor potential cation channel C4 beta), mouse; assay: potentiation of DAMGO EC20 TRPC4 response – cell-based, second round, Fluo-4, HEK293 TRPC4beta/mu-opioid, 1 µM, confirmation (AID 2554;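 active means primary screen hit whose fluorescence ratio, in both repeats, exceeds the weak agonist control mean by 3 SD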); settings: DAMGO EC20, Fluo-4 calcium flux, at 1 µM; hits give high values
[4] = test system: TRPC4 beta (transient receptor potential cation channel C4), mouse; assay: potentiation of DAMGO EC20 TRPC4 response – cell-based, Fluo-4, HEK293 TRPC4beta/mu-opioid, confirmation (AID 2555;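 active means primary screen hit whose calcium fluorescence ratio, in both repeats, exceeds the weak agonist control mean by 3 SD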); settings: DAMGO EC20, Fluo-4 calcium flux, at 10 µM; hits give high values
[5] = molecular target: Short transient receptor potential channel 4 (Mus musculus) (UniProt Q9QUQ5); assay: blockers of DAMGO-evoked TRPC4 calcium flux – cell-based, Fluo4, HEK293 TRPC4beta/mu-opioid, confirmation (AID 2636); settings: at 10 µM; hits give high values
Chain of Short transient receptor potential channel 4 (Mus musculus) (Q9QUQ5 whole entry, looked up): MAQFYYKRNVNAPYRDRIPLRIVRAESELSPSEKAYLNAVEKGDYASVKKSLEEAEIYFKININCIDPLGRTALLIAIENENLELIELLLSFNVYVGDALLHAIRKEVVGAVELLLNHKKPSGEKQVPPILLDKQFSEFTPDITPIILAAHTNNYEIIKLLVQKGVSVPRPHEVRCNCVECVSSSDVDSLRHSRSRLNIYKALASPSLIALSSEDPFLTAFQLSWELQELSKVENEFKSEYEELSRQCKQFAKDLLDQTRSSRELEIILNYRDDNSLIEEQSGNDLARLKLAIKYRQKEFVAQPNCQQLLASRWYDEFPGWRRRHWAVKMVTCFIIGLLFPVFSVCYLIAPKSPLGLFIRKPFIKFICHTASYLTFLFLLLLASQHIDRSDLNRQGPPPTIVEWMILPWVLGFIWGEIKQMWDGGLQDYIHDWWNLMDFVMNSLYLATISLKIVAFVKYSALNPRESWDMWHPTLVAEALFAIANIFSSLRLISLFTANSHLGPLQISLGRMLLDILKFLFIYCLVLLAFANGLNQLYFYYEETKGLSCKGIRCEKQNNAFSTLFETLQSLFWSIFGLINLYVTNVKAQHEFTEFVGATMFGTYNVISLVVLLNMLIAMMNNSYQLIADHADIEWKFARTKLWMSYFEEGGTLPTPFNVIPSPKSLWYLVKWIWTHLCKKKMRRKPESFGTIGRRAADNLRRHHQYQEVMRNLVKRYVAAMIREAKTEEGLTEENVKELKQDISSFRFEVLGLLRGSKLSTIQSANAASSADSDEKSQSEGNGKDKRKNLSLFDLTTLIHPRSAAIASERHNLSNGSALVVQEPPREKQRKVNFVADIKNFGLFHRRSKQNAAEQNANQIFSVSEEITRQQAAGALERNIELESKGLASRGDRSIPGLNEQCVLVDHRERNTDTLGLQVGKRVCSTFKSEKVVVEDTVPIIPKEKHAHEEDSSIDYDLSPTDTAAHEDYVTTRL

[6] = molecular target: Short transient receptor potential channel 4 (Mus musculus) (UniProt Q9QUQ5); assay: blockers of DAMGO-evoked TRPC4 calcium flux – cell-based, second round, Fluo4, HEK293 TRPC4beta/mu-opioid, 1 µM, confirmation (AID 2637;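 active means calcium signal ratio cut to more than 3 SD under the fully stimulated control mean yet still positive, in both repeats and the primary screen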;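 on inhibition: percent of integrated ratio relative to wells lacking test compound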); settings: at 1 µM; hits give high values
[7] = molecular target: Short transient receptor potential channel 4 (Mus musculus) (UniProt Q9QUQ5); assay: potentiation of DAMGO-evoked TRPC4 calcium signal – cell-based, HEK293 TRPC4/mu-opioid, Fluo-4 calcium, EC20 DAMGO, dose response (AID 434941;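 active means earlier screen potentiator hit that boosts the TRPC4 ion channel at some dose, with a dose response; inactive means no potentiation, no dose response, or not a prior hit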;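 further: calcium entry triggered by an EC20 dose of DAMGO at the co-expressed mu-opioid receptor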)
[8] = molecular target: Short transient receptor potential channel 6 (Mus musculus) (UniProt Q61143); assay: TRPC6 blockade by TRPC4 inhibitor hits – cell-based, HEK293, membrane potential dye, duplicate, selectivity assay for TRPC4 inhibitor project, confirmation (AID 434948;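 active means active in primary screen and both duplicates, each dropping signal beyond three positive-control SD with fluorescence still positive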); settings: HEK293 TRPC6, membrane potential dye fluorescence, at 10 µM, stimulated with maximal-effect acetylcholine; hits give high values
Chain of Short transient receptor potential channel 6 (Mus musculus) (Q61143 whole entry, looked up): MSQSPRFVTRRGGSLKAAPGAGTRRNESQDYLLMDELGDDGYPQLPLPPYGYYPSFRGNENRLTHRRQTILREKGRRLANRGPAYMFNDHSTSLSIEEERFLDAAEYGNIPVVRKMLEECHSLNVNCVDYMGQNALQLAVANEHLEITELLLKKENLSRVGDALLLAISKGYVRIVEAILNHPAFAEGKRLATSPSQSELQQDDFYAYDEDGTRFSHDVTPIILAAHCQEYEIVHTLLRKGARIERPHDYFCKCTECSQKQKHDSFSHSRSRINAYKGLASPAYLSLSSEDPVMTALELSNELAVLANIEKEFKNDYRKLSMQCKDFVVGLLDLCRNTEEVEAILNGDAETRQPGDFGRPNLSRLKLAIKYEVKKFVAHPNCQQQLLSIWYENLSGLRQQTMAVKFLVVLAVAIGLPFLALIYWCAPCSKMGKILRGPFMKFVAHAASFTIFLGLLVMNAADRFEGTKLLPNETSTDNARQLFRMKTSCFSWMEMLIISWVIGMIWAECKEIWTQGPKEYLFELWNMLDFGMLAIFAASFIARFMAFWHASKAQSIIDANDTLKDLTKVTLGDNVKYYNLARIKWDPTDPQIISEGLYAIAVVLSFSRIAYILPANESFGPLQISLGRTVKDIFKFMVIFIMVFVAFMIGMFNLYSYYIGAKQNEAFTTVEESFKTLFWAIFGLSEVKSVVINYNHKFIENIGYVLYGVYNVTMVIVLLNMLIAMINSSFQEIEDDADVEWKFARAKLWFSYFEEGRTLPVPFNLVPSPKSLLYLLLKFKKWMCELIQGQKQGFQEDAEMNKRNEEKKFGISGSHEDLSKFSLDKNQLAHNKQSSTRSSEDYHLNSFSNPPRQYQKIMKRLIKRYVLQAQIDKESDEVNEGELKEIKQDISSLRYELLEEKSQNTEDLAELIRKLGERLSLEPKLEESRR

[9] = molecular target: Short transient receptor potential channel 6 (Mus musculus) (UniProt Q61143); assay: TRPC6 opening by TRPC4 activator hits – cell-based, HEK293, membrane potential dye, duplicate, selectivity assay for TRPC4 activator project, confirmation (AID 434950;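 active means membrane potential signal rise above negative control mean plus 3 SD in both duplicates, also active in the earlier TRPC4 screen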;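 on activation: 0% = buffer only wells and 100% = acetylcholine maximal-effect wells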); settings: HEK293 TRPC6, membrane potential fluorescence, at 10 µM; activation: hits give high values; outcome: activation
[10] = molecular target: Short transient receptor potential channel 6 (Mus musculus) (UniProt Q61143); assay: positive modulators of mouse TRPC6 channel – HEK293 cells, membrane potential dye, duplicate, selectivity assay for TRPC4 potentiator project, confirmation (AID 434952;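 active means compound raising the membrane signal above positive-control mean plus 3 SD in both repeats, and a primary screen hit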); settings: HEK293 TRPC6, membrane potential dye fluorescence, at 10 µM, maximal acetylcholine added after compound; hits give high values
[11] = molecular target: Short transient receptor potential channel 4 (Mus musculus) (UniProt Q9QUQ5); assay: calcium flux activators in TRPC4/5HT1a cells, counter-screen for TRPC4 activator project, cell-based, second counter screen, HEK293 TRPC4/5HT1a, Fluo-4 (AID 434977;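 active means calcium signal rise above buffer-control mean plus 5 SD in both duplicates, and also a hit in the primary screen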;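 on activation: plate controls were assay buffer for no effect and maximal serotonin response for full effect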); settings: Fluo-4 calcium flux, at 10 µM; hits give high values
[12] = serotonin-gated TRPC4 signal block – cell-based, second counter screen, HEK293 TRPC4/5HT1a, Fluo-4, counter-screen for TRPC4 inhibitor project, confirmation (AID 434978;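 active means primary screen active whose calcium signal fell more than 3 SD beyond the full-serotonin control mean in both duplicate plates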;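 on outcome: serotonin given first at submaximal then at maximal dose after compound preincubation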); settings: Fluo-4 calcium flux, at 10 µM, serotonin added to trigger calcium flux; hits give high values
[13] = test system: TRPC4 (mouse), co-expressed with 5HT1a in HEK293; assay: enhancement of serotonin-evoked TRPC4 response – cell-based, second counter screen, HEK293 TRPC4/5HT1a, Fluo-4, counter-screen for TRPC4 potentiator project, confirmation (AID 434979;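 active means signal rise over 3 SD above mean of control wells given weak agonist, in both repeats and first screen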); settings: Fluo-4 calcium flux, at 10 µM, serotonin added at its EC20 dose; hits give high values
[14] = nonspecific calcium rise without TRPC4 – cell-based, HEK293 mu-opioid receptor line, counter-screen for TRPC4 activator project, confirmation (AID 449723;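 active means hit in primary screen, with calcium signal over 5 SD above buffer well mean in both duplicates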;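 further: counter screen cells carry the mu-opioid receptor alone and lack TRPC4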); settings: HEK293 mu-opioid cells, Fluo-4 calcium fluorescence, at 10 µM; hits give high values
[15] = nonspecific potentiation of DAMGO calcium response – cell-based, HEK293 mu-opioid receptor line, counter-screen for TRPC4 allosteric potentiator project, confirmation (AID 449724;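 active means calcium signal rise more than 3 SD above the low-dose agonist control mean, in both duplicate plates and the primary screen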); settings: HEK293 mu-opioid receptor cells, Fluo-4 calcium flux, at 10 µM, compound added before EC20 DAMGO stimulus; hits give high values

O=c1c2c(-c3ccccc3)csc2ncn1/N=C/c1cccc([N+](=O)[O-])c1O
active: inhibition [5] 90% | inhibition [6] 39% | activation [11] 36.1% | inhibition [12] 27.2%
inactive: outcome [1] | outcome [2] | outcome [3] | outcome [4] | outcome [7] | outcome [8] | outcome [9] | outcome [10] | outcome [13] | outcome [14] | outcome [15]

O=C(NC1CC1)C1=C[C@H](C2CCCCC2)C[C@H](OCc2ccc(CO)cc2)O1
active: activation [1] 337% | inhibition [5] 75% | activation [9] 41% | activation [11] 131% | inhibition [12] 9.94%
inactive: outcome [2] | outcome [3] | outcome [4] | outcome [6] | outcome [7] | outcome [8] | outcome [10] | outcome [13] | outcome [14] | outcome [15]

CCOC(=O)C1(CC2CC2)CCN(Cc2cn[nH]c2-c2ccccc2)CC1
active: inhibition [5] 97% | inhibition [6] 47% | activation [9] 91% | inhibition [12] 35.9%
inactive: outcome [1] | outcome [2] | outcome [3] | outcome [4] | outcome [7] | outcome [8] | outcome [10] | outcome [11] | outcome [13] | outcome [14] | outcome [15]

OC(CNC1CCCc2ccccc21)COc1c(Cl)cccc1Cl (stereo not given)
active: activation [1] 86% | inhibition [6] 52% | activation [9] 101% | activation [11] 9.49% | inhibition [12] 35.9% | activation [14] 14.8%
inactive: outcome [2] | outcome [3] | outcome [4] | outcome [5] | outcome [7] | outcome [8] | outcome [10] | outcome [13] | outcome [15]

Cc1ccc(COn2c(-c3ccc(Cl)cc3Cl)nc3ncccc32)cc1
active: activation [9] 46%
inactive: outcome [1] | outcome [2] | outcome [3] | outcome [4] | outcome [5] | outcome [6] | outcome [7] | outcome [8] | outcome [10] | outcome [11] | outcome [12] | outcome [13] | outcome [14] | outcome [15]

CCOC(=O)C1(CC2CC2)CCN(Cc2ccc(O)c(Cl)c2)CC1
inactive: outcome [1] | outcome [2] | outcome [3] | outcome [4] | outcome [7] | outcome [8] | outcome [10] | outcome [11] | outcome [12] | outcome [13] | outcome [14] | outcome [15]
active: inhibition [5] 97% | inhibition [6] 63% | activation [9] 82%

CCCCC(c1nnnn1CC1CCCO1)N1CCN(Cc2ccccc2)CC1 (stereo not given)
inactive: outcome [1] | outcome [2] | outcome [3] | outcome [4] | outcome [6] | outcome [7] | outcome [8] | outcome [10] | outcome [11] | outcome [12] | outcome [13] | outcome [14] | outcome [15]
active: inhibition [5] 84% | activation [9] 64.5%

COc1cccc(CC2(CO)CCCN(Cc3ccccc3-c3ccco3)C2)c1 (stereo not given)
inactive: outcome [1] | outcome [2] | outcome [3] | outcome [4] | outcome [5] | outcome [7] | outcome [8] | outcome [10] | outcome [11] | outcome [12] | outcome [13] | outcome [14] | outcome [15]
active: inhibition [6] 42% | activation [9] 47%

CN(C)C(CNC(=O)c1cc2ccccc2oc1=O)c1ccccc1 (stereo not given)
inactive: outcome [2] | outcome [3] | outcome [4] | outcome [5] | outcome [7] | outcome [8] | outcome [9] | outcome [10] | outcome [11] | outcome [12] | outcome [13] | outcome [14] | outcome [15]
active: activation [1] 65% | inhibition [6] 76%

Cc1ccc(S(=O)(=O)Nc2cccc(C(=O)NCC(c3ccco3)N3CCCC3)c2)cc1F (stereo not given)
active: activation [1] 58% | inhibition [6] 67% | activation [9] 31.5%
inactive: outcome [2] | outcome [3] | outcome [4] | outcome [5] | outcome [7] | outcome [8] | outcome [10] | outcome [11] | outcome [12] | outcome [13] | outcome [14] | outcome [15]

CC(=O)Nc1ccc(C2(c3ccc(NC(C)=O)cc3)C(=O)Nc3ccccc32)cc1
inactive: outcome [1] | outcome [2] | outcome [3] | outcome [4] | outcome [7] | outcome [8] | outcome [10] | outcome [11] | outcome [12] | outcome [13] | outcome [14] | outcome [15]
active: inhibition [5] 83% | inhibition [6] 61% | activation [9] 30%

Cc1ccccc1OCC(O)Cn1c(=N)n(Cc2ccccc2)c2ccccc21 (stereo not given)
inactive: outcome [2] | outcome [3] | outcome [4] | outcome [6] | outcome [7] | outcome [10] | outcome [13] | outcome [15]
active: activation [1] 70% | inhibition [5] 84% | inhibition [8] 39.5% | activation [9] 52.5% | activation [11] 9.48% | inhibition [12] 38% | activation [14] 18.7%

COc1cccc(-c2nn(-c3ccccc3)cc2CN(C)C(C)c2ccncn2)c1 (stereo not given)
inactive: outcome [1] | outcome [2] | outcome [3] | outcome [4] | outcome [6] | outcome [7] | outcome [8] | outcome [10] | outcome [11] | outcome [12] | outcome [13] | outcome [14] | outcome [15]
active: inhibition [5] 93% | activation [9] 41%

CN1C2C=C(N(CCc3c[nH]c4ccccc34)C(=O)c3ccc(Cl)cc3)CC1CC2 (stereo not given)
inactive: outcome [2] | outcome [3] | outcome [4] | outcome [5] | outcome [7] | outcome [8] | outcome [9] | outcome [10] | outcome [11] | outcome [12] | outcome [13] | outcome [14] | outcome [15]
active: activation [1] 130% | inhibition [6] 80%

Source: PubChem BioAssay
